High-throughput results deposited in PubChem by Sanford-Burnham Center for Chemical Genomics.
This is a sample that favours compounds with a hit; in the whole collection about 2.6% have one here.
eIF4H inh: human eIF4H binding inhibitors, primary screen, translation initiation inhibitor project, biochemical, uHTS, fluorescence polarization; inhibition, % at 35 µM; AID 2012, 2009; eIF4H fluorescence polarization binding assay; Eukaryotic translation initiation factor 4H (Homo sapiens), Q15056; 290,000 compounds, 0.94% hits;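 also: calls also rest on retests at 20 µM and on dose response follow-up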
PABP polyA inh: PABP poly(A) RNA binding inhibitors, primary screen, biochemical, fluorescence polarization, uHTS; Polyadenylate-binding protein 1 (Homo sapiens), P11940; calls only at 35 µM; 290,000 compounds, 1% hits;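 also: calls also rest on retests at 20 µM and on dose response follow-up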
PHOSPHO1 inh: PubChem AID 1565. Phosphoethanolamine/phosphocholine phosphatase (Homo sapiens), Q8TCT1. recombinant PHOSPHO1, absorbance phosphatase assay. inhibition, % at 13.3 µM. 290,000 compounds, 1.1% hits; in the data active = inhibition above about 60%
Target sequence (Q8TCT1 whole entry, looked up): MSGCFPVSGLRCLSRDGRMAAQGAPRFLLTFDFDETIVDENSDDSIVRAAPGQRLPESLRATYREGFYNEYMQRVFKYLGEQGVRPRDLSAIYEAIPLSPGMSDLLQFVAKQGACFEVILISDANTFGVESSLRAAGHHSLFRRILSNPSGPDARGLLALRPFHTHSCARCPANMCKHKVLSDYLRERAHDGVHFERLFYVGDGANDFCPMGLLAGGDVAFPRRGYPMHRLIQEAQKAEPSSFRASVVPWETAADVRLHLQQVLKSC
A3G deaminase: APOBEC3G DNA deaminase inhibitors, primary screen, biochemical, fluorescence, single-stranded DNA substrate, uHTS; DNA dC->dU-editing enzyme APOBEC-3G (Homo sapiens), Q9HC16; recombinant A3G, ssDNA deamination FAM/TAMRA fluorescence; inhibition, % at 20 µM; 330,000 compounds, 0.28% hits;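 active = inhibition of at least 40% at 20 µM, with no more than 30% in the related APOBEC3A deaminase screen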
Target sequence (Q9HC16 whole entry, looked up): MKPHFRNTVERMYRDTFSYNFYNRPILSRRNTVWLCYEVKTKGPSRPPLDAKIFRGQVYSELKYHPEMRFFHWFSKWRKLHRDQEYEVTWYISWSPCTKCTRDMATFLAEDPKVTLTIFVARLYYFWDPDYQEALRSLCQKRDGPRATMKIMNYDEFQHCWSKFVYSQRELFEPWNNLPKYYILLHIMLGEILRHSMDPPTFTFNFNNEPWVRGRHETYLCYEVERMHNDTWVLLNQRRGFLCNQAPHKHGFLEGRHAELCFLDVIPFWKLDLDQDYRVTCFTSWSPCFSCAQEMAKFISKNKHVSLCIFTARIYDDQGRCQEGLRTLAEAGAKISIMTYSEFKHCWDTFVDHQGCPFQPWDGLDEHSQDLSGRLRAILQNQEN
APOBEC3A inh: APOBEC3A ssDNA deaminase inhibitors, primary screen, selectivity assay for APOBEC3G inhibitor project, biochemical, FAM/TAMRA oligo cleavage fluorescence; recombinant A3A, FAM/TAMRA ssDNA deamination fluorescence; inhibition, % at 20 µM; 330,000 compounds, 0.41% hits;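 active = at least 40% inhibition at 20 µM here, with at most 30% in a related deaminase screen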
MLLE-PAM2 inh: inhibitors of PABP1 MLLE–PAM2 peptide binding, primary screen, biochemical, fluorescence polarization, FITC-PAM2, GST-MLLE | Polyadenylate-binding protein 1 (Homo sapiens), P11940 | 360,000 compounds, 0.36% hits | AID 588489, 2011 | inhibition, % at 20 µM; in the data active = inhibition above about 35%, passing the limit was not always enough
Large screens that a line does not name were inactive. Unless noted, no rule for the calls is given here.

CC(=O)Nc1nc(=S)ss1	PHOSPHO1 inh 78.7
O=C(C(=O)N1CCCCCC1)c1c[nH]c2ccccc12	none
CCOc1ccc(NC(=O)CC2S/C(=N/N=C3CCCCCC3)NC2=O)cc1 (centres undefined)	none
S=c1[nH]nc(-c2ccco2)n1/N=C/C=C/c1ccco1	PHOSPHO1 inh 69
O=C(ONc1ccc(N=NC(=O)c2ccccc2O)cc1)c1ccccc1	PHOSPHO1 inh 83
CCC(C)n1c(C)nc2c(c1=O)c1nc3ccccc3nc1n2-c1ccc2c(c1)OCCO2 (centres undefined)	none (no result: A3G deaminase, APOBEC3A inh, MLLE-PAM2 inh)
Cc1csc(NC(=O)CSc2nc3ccccc3c3c2CCCC3)n1	none
COc1cc(NC(=S)NCc2cccnc2)cc(OC)c1OC	PHOSPHO1 inh 62.8
N#Cc1ccc(COC(=O)CSc2nnc(C3CCCCC3)n2N)cc1	none
CC1CCN(c2ccccc2NC(=S)NC(=O)c2ccc(-c3cccc([N+](=O)[O-])c3)o2)CC1	MLLE-PAM2 inh 42.3
O=C(CCCn1c(=S)[nH]c2cc3c(cc2c1=O)OCO3)N1CCN(c2ccc(Cl)cc2)CC1	none
Cc1cc(NC(=O)Nc2cccc(C)c2C)no1	none
CCN1C=C(Cc2ccccc2C)C2=C(C1)C(c1ccccc1C)C(C#N)=C(N)O2 (centres undefined)	PABP polyA inh active
CC1(C(=O)NC2CCCCCC2)CCN1C(=O)C1(c2ccccc2)CC1 (centres undefined)	none (no result: eIF4H inh, PABP polyA inh, PHOSPHO1 inh, A3G deaminase, APOBEC3A inh)
COC(=O)c1ccc(NS(=O)(=O)c2ccc3[nH]c(=O)oc3c2)cc1	eIF4H inh 66
Cc1c(CC(=O)N2CCN(C(=O)C3COc4ccccc4O3)CC2)c(=O)oc2cc(O)ccc12 (centres undefined)	none
O=C(N=Nc1c(O)[nH]c2ccccc12)c1ccc2c(c1)OCO2	eIF4H inh 8.5, PABP polyA inh active
O=C1C=C(O)c2cccc3cccc1c23	eIF4H inh 58, PABP polyA inh active, MLLE-PAM2 inh 70
Fc1ccc(CNc2ccccn2)cc1	none
NC(=S)NN=C(c1ccc(F)cc1)C1CC1	none (no result: eIF4H inh, PABP polyA inh, PHOSPHO1 inh, A3G deaminase, APOBEC3A inh)
CC(=O)n1c2ccccc2c2c1c1ccccc1n2C	MLLE-PAM2 inh 66
CCOC(=O)c1ccc(Cl)c(NC(=O)c2ccc(-c3ccccc3)cc2)c1	PHOSPHO1 inh 66
CC1(OC(=O)C2CCCC2)C(=O)C=C2C=C(c3ccsc3)N(C3CC3)C=C2C1=O (centres undefined)	none
Cc1cccc(NCCC#N)c1	PABP polyA inh active
NS(=O)(=O)c1ccc(Cc2ncc(C(F)(F)F)cc2Cl)s1	none
CN1CCN(CCCNC(=O)C2CCN(c3nnc(-n4cccc4)s3)CC2)CC1	none
FC(F)(F)c1cccc(Cc2noc(CN3CCCC(OCc4ccccn4)C3)n2)c1 (centres undefined)	PHOSPHO1 inh 64
Nc1ccc2nc(-c3ccccc3)c(-c3ccccc3)nc2c1	eIF4H inh 70
O=C(CSc1ncnc2ccccc12)NCc1ccco1	MLLE-PAM2 inh 43.8
Cc1cc(C)n2nc(SCCOc3ccccc3F)nc2n1	none
COc1ccc(NC(=O)Nc2ccc(OCc3ccccc3)cc2)cn1	eIF4H inh inconclusive, PABP polyA inh inconclusive, MLLE-PAM2 inh 66 (no result: A3G deaminase, APOBEC3A inh)
COCCCn1cc(C(=O)c2cc(OC)ccc2OCC(=O)N2CCCCC2C)cc(C#N)c1=O (centres undefined)	none
CCOC(=O)C(=O)C1=C(N2CCOCC2)/C(=C\c2cccc([N+](=O)[O-])c2)CC1	PABP polyA inh active
Cc1cc(C)nc(Sc2nc(Cl)nc(N(c3ccccc3)c3ccccc3)n2)n1	PHOSPHO1 inh 83
COC(=O)c1sc(NC(=O)/C=C/c2ccc(C)o2)nc1C	eIF4H inh 95.3
c1ccc(CN2CCN(C3=Nc4cccc5cccc3c45)CC2)cc1	eIF4H inh 94
Cc1c(C(=O)Nc2cccc(Cl)c2)c2ccccn2c1CCc1ccncc1	eIF4H inh inconclusive, PABP polyA inh active (no result: A3G deaminase, APOBEC3A inh)
O=C1c2ccccc2C(=O)c2c1cccc2N(CCO)CCO	eIF4H inh inconclusive, PABP polyA inh inconclusive, MLLE-PAM2 inh 41.1
CC(=O)N1c2ccc(S(=O)(=O)NCCc3ccc(Cl)cc3)cc2CC1C (centres undefined)	none
CC1CCCC(NS(=O)(=O)c2cc(Br)cnc2N)C1C (centres undefined)	none (no result: eIF4H inh, PABP polyA inh)
Cc1oc2c(cc(NS(=O)(=O)c3ccc(F)cc3)c3ccccc32)c1C(=O)O	none
Cc1ccc(C)c(C(=O)c2c(C)nc3sccn23)c1	none
COc1cc(CNCCCN2CCOCC2)c(Br)cc1OCC(=O)Nc1ccccc1C	none
O=c1cc(C(F)(F)F)[nH]c2ccc(C(F)(F)F)cc12	none
CNc1sc(C(=O)c2ccccc2F)c(N)c1-c1nc2ccccc2s1	MLLE-PAM2 inh 41.2
COc1ccc(NS(=O)(=O)c2cccc(NC(=O)CCC(=O)c3cccs3)c2)cc1	none
Cc1ccc(S(=O)(=O)N2[C@@H](c3ccc(C(C)(C)C)cc3)C(C(=O)O)=CC[C@H]2c2ccc(C(C)C)cc2)cc1	none (no result: eIF4H inh, PABP polyA inh, PHOSPHO1 inh)
Cc1ccc(C)c(Nc2nc3nonc3nc2N2CCOCC2)c1	PHOSPHO1 inh 61
COc1cccc(C(O)c2nc(-c3ccc(N(C)C)cc3)cs2)c1 (centres undefined)	none (no result: eIF4H inh, PABP polyA inh, PHOSPHO1 inh, A3G deaminase, APOBEC3A inh)
CC(C)CC(=O)Nc1ccc(-c2nnn(CC(=O)NCc3ccco3)n2)cc1	none
COc1ccc(NC(=O)O/N=C/c2ccc(Br)cc2)cc1	none
CCOC(=O)C1=C(O)/C(=C\c2sccc2C)N=C1C	eIF4H inh 78, PABP polyA inh active
CC(=O)Nc1ccc(C(=O)CSc2nc3ccccc3n2CC(=O)N2CCCC2)cc1	PHOSPHO1 inh 71.3
Cn1c(=O)c2c(ncn2CC(=O)OCC(=O)NC(c2ccccc2)c2ccccc2)n(C)c1=O	none
O=C(CSc1n[nH]c(=O)[nH]c1=O)Nc1ccc2c(c1)C(=O)c1ccccc1C2=O	eIF4H inh 97.7, PABP polyA inh active
O=C(CCCc1nc2ccccc2s1)Nc1nccs1	PHOSPHO1 inh 92
Cc1ccnc(NC(=O)CCC(=O)N(Cc2ccco2)C(C(=O)NC(C)C)c2ccc(F)cc2)c1 (centres undefined)	none
COC(=O)c1cc([N+](=O)[O-])c(-n2cncn2)c([N+](=O)[O-])c1	PABP polyA inh active (no result: A3G deaminase, APOBEC3A inh)
N#Cc1cc(C(=O)c2cc(Br)ccc2O)cn(C2CC2)c1=O	none
